Assays:
Experiment in all cases: growth AUC relative to DMSO control (median of replicates) (fraction); higher = more growth (less inhibition), active = hit call of the paper
Settings in all cases: 20 µM; 24 h;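 active = AUC reduced over 20% with Padj below 0.05 in at least 2 of 3 replicates; inactive = otherwise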
[1] = tested on: Akkermansia muciniphila
Summary of the method: (§1)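 Starting at OD600 0.05, gut bacterial monocultures in mGAM were grown anaerobically at 37 °C with 20 µM compound (1% DMSO) under pierced gas-permeable seals. OD600 was read every hour for 24 h, and the lowest OD of each curve was set to 0. Area under the growth curve was normalised to the plate median of solvent-only wells, or to row and column medians on the industrial chemical plate, and the median of three biological replicates grown on separate days is given.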

[2] = tested on: Bacteroides caccae
Summary of the method: as §1

[3] = tested on: Bacteroides clarus
Summary of the method: as §1

[4] = tested on: Bacteroides dorei
Summary of the method: as §1

[5] = tested on: Bacteroides stercoris
Summary of the method: as §1

[6] = tested on: Bacteroides thetaiotaomicron
Summary of the method: as §1

[7] = tested on: Bacteroides uniformis
Summary of the method: as §1

[8] = tested on: Bifidobacterium longum subsp. longum
Summary of the method: as §1

[9] = tested on: Clostridium difficile
Summary of the method: as §1

[10] = tested on: Collinsella aerofaciens
Summary of the method: as §1

[11] = tested on: Coprococcus comes
Summary of the method: as §1

[12] = tested on: Escherichia coli ED1a
Summary of the method: as §1

[13] = tested on: Escherichia coli IAI1
Summary of the method: as §1

[14] = tested on: Eubacterium rectale
Summary of the method: as §1

[15] = tested on: Fusobacterium nucleatum subsp. animalis
Summary of the method: as §1

[16] = tested on: Lactobacillus gasseri
Summary of the method: as §1

[17] = tested on: Lactobacillus paracasei
Summary of the method: as §1

[18] = tested on: Odoribacter splanchnicus
Summary of the method: as §1

[19] = tested on: Parabacteroides distasonis
Summary of the method: as §1

[20] = tested on: Parabacteroides merdae
Summary of the method: as §1

Measured: growth AUC

CCSc1nc(NC(C)C)nc(NC(C)C)n1
inactive: [1] 0.919 | [2] 1.01 | [3] 0.923 | [4] 0.983 | [5] 0.88 | [6] 0.863 | [7] 0.948 | [8] 0.984 | [9] 1.03 | [10] 0.995 | [11] 0.984 | [12] 1.01 | [13] 0.982 | [14] 0.787 | [15] 0.91 | [16] 1.03 | [17] 0.896 | [18] 0.968 | [19] 1 | [20] 0.91

CCc1cccc(C)c1NC(=O)C(=O)O
inactive: [1] 0.965 | [2] 1.01 | [3] 0.999 | [4] 1 | [5] 0.999 | [6] 0.942 | [7] 1 | [8] 1.02 | [9] 0.972 | [10] 0.983 | [11] 0.985 | [12] 1.02 | [13] 1 | [14] 0.989 | [15] 0.981 | [16] 0.916 | [17] 0.969 | [18] 0.998 | [19] 0.982 | [20] 1.03

COC(=O)C(C)Oc1ccc(Cl)cc1Cl (stereo not given)
inactive: [1] 0.964 | [2] 1.05 | [3] 1 | [4] 1.05 | [5] 0.849 | [6] 1.01 | [7] 1.05 | [8] 1 | [9] 1.03 | [10] 0.987 | [11] 1.01 | [12] 1.01 | [13] 0.988 | [14] 1.14 | [15] 0.95 | [16] 0.991 | [17] 1.01 | [18] 1.11 | [19] 0.996 | [20] 1.01

COC(=O)c1ccccc1S(=O)(=O)NC(=O)Nc1nc(OC(F)F)cc(OC(F)F)n1
inactive: [1] 0.91 | [2] 1 | [3] 0.971 | [4] 0.997 | [5] 0.988 | [6] 0.965 | [7] 1.02 | [8] 1.03 | [9] 0.993 | [10] 0.992 | [11] 1 | [12] 1.02 | [13] 1.01 | [14] 0.964 | [15] 0.957 | [16] 1.19 | [17] 1.04 | [18] 0.99 | [19] 1.04 | [20] 1

COc1cc(OC)nc(NC(=O)NS(=O)(=O)Nc2ccccc2C(=O)C2CC2)n1
inactive: [1] 0.985 | [2] 0.988 | [3] 0.943 | [4] 0.963 | [5] 0.983 | [6] 0.961 | [7] 0.915 | [8] 0.961 | [9] 1.01 | [10] 0.997 | [11] 0.952 | [12] 1 | [13] 0.978 | [14] 0.807 | [15] 0.97 | [16] 1.07 | [17] 1.01 | [18] 0.963 | [19] 0.964 | [20] 0.913

CCOC(=O)C1=NN(c2ccc(Cl)cc2Cl)C(C)(C(=O)OCC)C1 (stereo not given)
inactive: [1] 0.965 | [2] 0.979 | [3] 0.932 | [4] 1.02 | [5] 0.933 | [6] 0.92 | [7] 0.95 | [8] 0.931 | [9] 1.03 | [10] 1.01 | [11] 0.97 | [12] 0.993 | [13] 0.989 | [14] 0.903 | [15] 0.985 | [16] 1.06 | [17] 0.883 | [18] 1.04 | [19] 0.918 | [20] 0.928

CCCCOCCOC(=O)COc1nc(Cl)c(Cl)cc1Cl
inactive: [1] 1.02 | [2] 0.954 | [3] 0.956 | [4] 0.948 | [5] 0.995 | [6] 0.963 | [7] 0.928 | [8] 0.934 | [9] 0.979 | [10] 0.977 | [11] 0.982 | [12] 0.994 | [13] 0.973 | [14] 1.02 | [15] 0.984 | [16] 0.917 | [17] 0.962 | [18] 1.09 | [19] 0.978 | [20] 0.956

CC1CN(C2CCCCCCCCCCC2)CC(C)O1 (mixture of isomers)
inactive: [1] 0.892 | [2] 1.01 | [3] 0.967 | [4] 1.06 | [5] 0.84 | [6] 0.985 | [7] 1.08 | [8] 0.985 | [9] 0.961 | [10] 0.915 | [11] 0.992 | [12] 0.994 | [13] 0.971 | [14] 1.23 | [15] 0.955 | [16] 0.926 | [17] 1.02 | [18] 1.14 | [19] 1.02 | [20] 0.97

N#CC(=NOCC1OCCO1)c1ccccc1
inactive: [1] 1.03 | [2] 0.834 | [3] 0.992 | [4] 0.963 | [5] 1.06 | [6] 0.981 | [7] 0.96 | [8] 1.06 | [9] 1.02 | [10] 0.936 | [11] 1.01 | [12] 0.971 | [13] 0.982 | [14] 1.06 | [15] 0.99 | [16] 0.962 | [17] 1.01 | [18] 1.11 | [19] 0.981 | [20] 0.931

COc1c(I)cc(C#N)cc1I
inactive: [1] 0.86 | [2] 0.837 | [3] 0.932 | [4] 1.02 | [5] 1.13 | [6] 0.932 | [7] 0.882 | [8] 1.02 | [9] 0.943 | [10] 0.883 | [11] 0.973 | [12] 1 | [13] 0.975 | [14] 1 | [15] 0.981 | [16] 0.895 | [17] 0.911 | [18] 1.03 | [19] 0.966 | [20] 0.944

Cc1cc(C)c(C2=C(O)C3(CCCC3)OC2=O)c(C)c1
inactive: [1] 1.01 | [2] 1.01 | [3] 1.02 | [4] 1.01 | [5] 1.08 | [6] 0.986 | [7] 0.989 | [8] 1.04 | [9] 1.04 | [10] 1.04 | [11] 0.981 | [12] 0.997 | [13] 1.01 | [14] 0.996 | [15] 0.947 | [16] 1.09 | [17] 1.02 | [20] 1
active: [18] 0.563 | [19] 0.622

Cc1cccc(C)c1N(CCSCC(O)C(=O)[O-])C(=O)CO.[Na+] (stereo not given)
inactive: [1] 1.15 | [2] 0.993 | [3] 1.02 | [4] 0.907 | [5] 1.01 | [6] 0.98 | [7] 1.01 | [8] 1.05 | [9] 0.992 | [10] 0.913 | [11] 1.04 | [12] 0.977 | [13] 0.97 | [14] 1.07 | [15] 0.984 | [16] 0.849 | [17] 0.95 | [18] 1.01 | [19] 0.927 | [20] 0.99

CC(C)Nc1nc(N)nc(Cl)n1
inactive: [1] 0.991 | [2] 1.03 | [3] 1.03 | [4] 1.01 | [5] 1.07 | [6] 1.04 | [7] 1.01 | [8] 1 | [9] 1.03 | [10] 1.02 | [11] 1.01 | [12] 1.01 | [13] 1.05 | [14] 1.01 | [15] 1.05 | [16] 0.98 | [17] 0.96 | [18] 1.06 | [19] 1.06 | [20] 1.04

CCCOC(=O)c1ccc(O)cc1
inactive: [1] 0.879 | [2] 0.979 | [3] 0.986 | [4] 1.02 | [5] 0.993 | [6] 0.989 | [7] 0.984 | [8] 1.01 | [9] 0.98 | [10] 1.01 | [11] 1 | [12] 0.986 | [13] 0.971 | [14] 0.951 | [15] 0.985 | [16] 1.06 | [17] 1.01 | [18] 0.945 | [19] 1.01 | [20] 0.988

CCOC(=O)c1cnn(C)c1S(=O)(=O)NC(=O)Nc1nc(OC)cc(OC)n1
inactive: [1] 1.08 | [2] 0.999 | [3] 1.02 | [4] 1 | [5] 1.15 | [6] 0.966 | [7] 1.03 | [8] 1.06 | [9] 0.982 | [10] 1 | [11] 0.991 | [12] 1.02 | [13] 1.01 | [14] 1.08 | [15] 1.09 | [16] 1.1 | [17] 1.02 | [18] 0.759 | [19] 1.03 | [20] 1.02
